# The supplement of paper PMC10849652
# Of roughly 8,800 targets only a part is listed; those with a hit were picked by preference. About 0.5% of all pairs of compound and target were hits. Values without a mark were called inactive.
# Legend:
# Assay in all cases: log2 fold change, soluble protein after heating vs DMSO (PISA); higher = thermal stabilisation; K562 lysate, 10 uM; active = over 0.2 and 3.5 SD of the protein, either way, in both replicates (recomputed)
# [1] = compound: NCC(=O)Nc1ccc(-n2nc(C(F)(F)F)cc2-c2ccc3c(ccc4ccccc43)c2)cc1
# Procedure, shortened: (§1)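 Quantification was by TMTpro 16plex LC-MS/MS with equalised channel sums, applied to the supernatant after 21,000xg for 90 min. Samples were crude K562 extract at 1 mg/mL protein in PBS pH 7.4 with 1 mM MgCl2, treated with 10 μM compound for 30 min, heated for 3 min across 48°C-58°C, pooled and brought to 0.5% NP-40 at 4°C. Values are log-two fold changes in thermal stability relative to solvent controls, from duplicates.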
# vorinostat = compound: O=C(CCCCCCC(=O)Nc1ccccc1)NO [vorinostat]
# Procedure, shortened: as §1
# silmitasertib = compound: O=C(O)c1ccc2c(c1)nc(Nc1cccc(Cl)c1)c1ccncc12 [silmitasertib]
# Procedure, shortened: as §1
# [2] = compound: O=C1NC(=O)C(c2cnc3ccccn23)=C1c1cn2c3c(cc(F)cc13)CN(C(=O)N1CCCCC1)CC2
# Procedure, shortened: as §1
# entospletinib = compound: c1cn2cc(-c3ccc4cn[nH]c4c3)nc(Nc3ccc(N4CCOCC4)cc3)c2n1 [entospletinib]
# Procedure, shortened: as §1
# Chain of UniProt Q6NXE6 (Q6NXE6 whole entry, looked up): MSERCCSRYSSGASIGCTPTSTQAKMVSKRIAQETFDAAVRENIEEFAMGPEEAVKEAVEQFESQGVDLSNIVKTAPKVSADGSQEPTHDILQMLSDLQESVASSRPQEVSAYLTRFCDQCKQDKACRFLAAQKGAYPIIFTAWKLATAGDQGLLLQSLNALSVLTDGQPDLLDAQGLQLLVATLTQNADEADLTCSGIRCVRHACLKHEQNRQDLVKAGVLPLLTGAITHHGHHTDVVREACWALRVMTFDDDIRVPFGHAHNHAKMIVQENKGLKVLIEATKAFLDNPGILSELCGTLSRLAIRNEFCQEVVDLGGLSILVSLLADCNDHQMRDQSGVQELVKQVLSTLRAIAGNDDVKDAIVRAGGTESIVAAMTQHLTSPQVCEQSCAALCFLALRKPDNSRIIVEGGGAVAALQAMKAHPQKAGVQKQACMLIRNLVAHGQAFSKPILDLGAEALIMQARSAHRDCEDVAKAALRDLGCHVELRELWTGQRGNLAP
# Chain of UniProt Q9Y6B7 (Q9Y6B7 whole entry, looked up): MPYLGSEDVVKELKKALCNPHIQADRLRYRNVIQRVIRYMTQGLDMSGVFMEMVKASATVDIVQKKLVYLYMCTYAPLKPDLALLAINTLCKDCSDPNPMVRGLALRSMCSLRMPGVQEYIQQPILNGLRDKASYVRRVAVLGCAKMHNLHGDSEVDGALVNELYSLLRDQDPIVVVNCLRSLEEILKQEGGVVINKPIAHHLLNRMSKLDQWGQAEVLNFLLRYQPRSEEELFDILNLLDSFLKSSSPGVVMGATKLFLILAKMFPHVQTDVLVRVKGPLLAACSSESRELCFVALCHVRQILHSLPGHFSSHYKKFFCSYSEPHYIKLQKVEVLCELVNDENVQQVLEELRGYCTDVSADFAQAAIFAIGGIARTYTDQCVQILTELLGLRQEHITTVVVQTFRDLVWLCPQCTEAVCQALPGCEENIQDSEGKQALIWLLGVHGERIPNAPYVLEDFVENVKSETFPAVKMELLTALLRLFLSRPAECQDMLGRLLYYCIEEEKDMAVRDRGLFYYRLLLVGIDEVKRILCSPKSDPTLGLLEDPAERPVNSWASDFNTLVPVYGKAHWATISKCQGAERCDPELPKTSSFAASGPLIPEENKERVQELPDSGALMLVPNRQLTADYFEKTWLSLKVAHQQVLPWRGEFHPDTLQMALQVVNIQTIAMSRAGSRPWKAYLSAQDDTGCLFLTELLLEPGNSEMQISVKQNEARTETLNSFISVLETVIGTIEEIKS
# Chain of UniProt Q6NXT1 (Q6NXT1 whole entry, looked up): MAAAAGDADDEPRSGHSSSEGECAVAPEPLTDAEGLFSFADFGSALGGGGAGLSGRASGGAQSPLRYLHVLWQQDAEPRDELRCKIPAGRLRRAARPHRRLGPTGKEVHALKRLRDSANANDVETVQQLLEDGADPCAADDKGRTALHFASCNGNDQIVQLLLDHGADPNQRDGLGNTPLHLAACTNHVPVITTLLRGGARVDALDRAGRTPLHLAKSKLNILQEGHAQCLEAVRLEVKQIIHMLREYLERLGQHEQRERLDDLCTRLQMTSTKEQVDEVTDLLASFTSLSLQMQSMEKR
# Chain of UniProt P08758 (P08758 whole entry, looked up): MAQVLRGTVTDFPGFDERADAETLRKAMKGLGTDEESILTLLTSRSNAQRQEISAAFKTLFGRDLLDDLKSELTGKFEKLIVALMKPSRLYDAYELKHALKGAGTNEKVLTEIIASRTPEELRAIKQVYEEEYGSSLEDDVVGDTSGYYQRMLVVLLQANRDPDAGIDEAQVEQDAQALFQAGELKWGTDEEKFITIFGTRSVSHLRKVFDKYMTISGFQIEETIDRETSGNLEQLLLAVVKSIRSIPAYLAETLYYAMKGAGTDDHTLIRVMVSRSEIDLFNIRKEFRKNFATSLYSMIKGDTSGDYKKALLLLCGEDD
# Chain of UniProt O15440 (O15440 whole entry, looked up): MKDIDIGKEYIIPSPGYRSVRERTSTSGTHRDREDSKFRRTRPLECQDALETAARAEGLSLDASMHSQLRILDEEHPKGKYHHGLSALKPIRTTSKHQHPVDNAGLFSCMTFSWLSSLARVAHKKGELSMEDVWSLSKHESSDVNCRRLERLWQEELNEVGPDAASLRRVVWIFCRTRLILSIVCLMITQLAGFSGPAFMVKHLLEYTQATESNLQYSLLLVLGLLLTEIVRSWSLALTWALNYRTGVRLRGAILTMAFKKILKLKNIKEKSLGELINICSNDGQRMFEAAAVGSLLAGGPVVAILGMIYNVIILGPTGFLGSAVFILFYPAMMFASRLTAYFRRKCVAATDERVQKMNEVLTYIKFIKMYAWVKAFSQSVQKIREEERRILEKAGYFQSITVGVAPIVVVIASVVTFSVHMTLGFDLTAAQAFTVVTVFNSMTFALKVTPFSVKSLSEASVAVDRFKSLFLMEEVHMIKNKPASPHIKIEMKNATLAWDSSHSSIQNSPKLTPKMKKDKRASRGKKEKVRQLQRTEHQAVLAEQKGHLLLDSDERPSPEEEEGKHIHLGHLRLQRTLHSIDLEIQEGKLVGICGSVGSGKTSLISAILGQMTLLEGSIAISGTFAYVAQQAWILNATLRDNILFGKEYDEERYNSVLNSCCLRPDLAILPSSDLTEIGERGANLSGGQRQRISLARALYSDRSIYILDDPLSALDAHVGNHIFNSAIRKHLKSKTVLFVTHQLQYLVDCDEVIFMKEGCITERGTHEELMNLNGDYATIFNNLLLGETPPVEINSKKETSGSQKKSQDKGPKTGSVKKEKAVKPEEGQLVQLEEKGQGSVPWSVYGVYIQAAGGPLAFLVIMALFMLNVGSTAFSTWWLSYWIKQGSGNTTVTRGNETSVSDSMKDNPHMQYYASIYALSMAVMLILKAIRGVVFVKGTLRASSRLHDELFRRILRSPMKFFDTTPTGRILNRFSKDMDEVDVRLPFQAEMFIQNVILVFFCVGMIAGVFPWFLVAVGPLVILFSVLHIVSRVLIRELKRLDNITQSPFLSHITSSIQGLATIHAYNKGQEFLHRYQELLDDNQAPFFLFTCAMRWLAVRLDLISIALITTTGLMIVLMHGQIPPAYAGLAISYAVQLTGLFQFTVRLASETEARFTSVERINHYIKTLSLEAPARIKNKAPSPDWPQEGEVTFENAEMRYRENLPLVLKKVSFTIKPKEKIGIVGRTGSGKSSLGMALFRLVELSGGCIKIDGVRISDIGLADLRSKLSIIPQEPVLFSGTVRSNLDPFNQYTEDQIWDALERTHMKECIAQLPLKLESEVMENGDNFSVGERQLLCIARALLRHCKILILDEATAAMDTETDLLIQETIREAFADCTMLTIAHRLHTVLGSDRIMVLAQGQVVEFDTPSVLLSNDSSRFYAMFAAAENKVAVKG
# Chain of UniProt Q9BRQ8 (Q9BRQ8 whole entry, looked up): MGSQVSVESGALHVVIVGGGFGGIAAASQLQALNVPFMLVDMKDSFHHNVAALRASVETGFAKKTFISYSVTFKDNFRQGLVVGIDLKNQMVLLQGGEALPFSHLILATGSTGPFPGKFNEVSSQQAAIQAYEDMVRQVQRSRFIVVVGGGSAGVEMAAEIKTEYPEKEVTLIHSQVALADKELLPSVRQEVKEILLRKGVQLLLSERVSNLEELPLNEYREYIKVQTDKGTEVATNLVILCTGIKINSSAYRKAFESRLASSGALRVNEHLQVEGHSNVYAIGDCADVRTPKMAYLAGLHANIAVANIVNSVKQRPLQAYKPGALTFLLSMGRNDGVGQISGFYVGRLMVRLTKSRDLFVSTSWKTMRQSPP
# Chain of UniProt P35611 (P35611 whole entry, looked up): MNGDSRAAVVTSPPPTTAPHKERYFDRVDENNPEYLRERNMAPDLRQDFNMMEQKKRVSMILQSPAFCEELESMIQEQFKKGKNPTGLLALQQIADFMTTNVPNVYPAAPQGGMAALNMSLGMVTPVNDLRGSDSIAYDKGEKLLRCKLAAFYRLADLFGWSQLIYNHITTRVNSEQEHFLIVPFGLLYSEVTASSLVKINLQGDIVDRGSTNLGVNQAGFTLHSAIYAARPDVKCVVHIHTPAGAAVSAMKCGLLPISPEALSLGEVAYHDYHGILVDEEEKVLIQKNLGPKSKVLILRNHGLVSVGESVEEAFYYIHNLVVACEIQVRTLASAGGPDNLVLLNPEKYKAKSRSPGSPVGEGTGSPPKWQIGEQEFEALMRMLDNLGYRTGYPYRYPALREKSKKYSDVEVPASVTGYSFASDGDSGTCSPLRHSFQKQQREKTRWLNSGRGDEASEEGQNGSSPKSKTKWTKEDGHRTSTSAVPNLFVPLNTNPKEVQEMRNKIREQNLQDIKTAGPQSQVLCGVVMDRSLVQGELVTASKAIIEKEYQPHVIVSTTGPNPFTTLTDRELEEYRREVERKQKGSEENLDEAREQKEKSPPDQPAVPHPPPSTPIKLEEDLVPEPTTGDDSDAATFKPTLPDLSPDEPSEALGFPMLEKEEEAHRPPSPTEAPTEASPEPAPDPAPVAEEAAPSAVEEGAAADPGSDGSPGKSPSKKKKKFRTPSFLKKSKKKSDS
# Chain of UniProt Q99943 (Q99943 whole entry, looked up): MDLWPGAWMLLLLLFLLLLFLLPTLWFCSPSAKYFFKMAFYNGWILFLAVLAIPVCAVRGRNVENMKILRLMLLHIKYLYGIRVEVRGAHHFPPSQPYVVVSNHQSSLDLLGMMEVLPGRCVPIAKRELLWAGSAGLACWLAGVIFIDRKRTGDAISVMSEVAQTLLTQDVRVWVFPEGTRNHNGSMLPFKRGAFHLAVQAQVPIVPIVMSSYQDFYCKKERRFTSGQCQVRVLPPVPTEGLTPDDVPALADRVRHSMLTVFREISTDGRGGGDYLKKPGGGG
# Chain of UniProt P27695 (P27695 whole entry, looked up): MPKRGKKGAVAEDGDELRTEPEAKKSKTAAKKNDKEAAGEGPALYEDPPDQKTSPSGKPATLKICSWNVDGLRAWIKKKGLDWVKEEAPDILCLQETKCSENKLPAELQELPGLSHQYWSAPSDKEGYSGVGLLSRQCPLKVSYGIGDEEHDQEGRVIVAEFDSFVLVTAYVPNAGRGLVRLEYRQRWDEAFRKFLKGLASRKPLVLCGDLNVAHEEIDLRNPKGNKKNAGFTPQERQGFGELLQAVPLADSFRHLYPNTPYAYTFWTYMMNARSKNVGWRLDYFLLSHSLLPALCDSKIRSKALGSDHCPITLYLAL
Target,log2 fold change [1],log2 fold change (vorinostat),log2 fold change (silmitasertib),log2 fold change [2],log2 fold change (entospletinib)
APAF1 (UniProt O14727),0.021,-0.292 (active),0.032,0.057,0.032
ABCA3 (UniProt Q99758),-0.157,0.087,-0.062,0,0.28
APEX1 (UniProt P27695),0.007,-0.15,0.026,-0.001,-0.002
ANXA2 isoform 2 (UniProt P07355),-0.015,0.023,-0.015,0.003,0.016
ALG8 (UniProt Q9BVK2),-0.022,-0.05,0.063,-0.008,-0.007
ABCF2 isoform 2 (UniProt Q9UG63),0.103,-0.326 (active),0.054,0.016,-0.028
ANKRD52 (UniProt Q8NB46),-0.043,-0.491 (active),0.063,-0.023,-0.057
ALDH1L2 (UniProt Q3SY69),0.017,0.106,0.016,-0.027,0.031
AGO4 (UniProt Q9HCK5),-0.007,0.09,-0.018,-0.006,-0.013
ANKRD54 (UniProt Q6NXT1),0.023,-0.245 (active),0.007,-0.076,-0.006
ALKBH4 (UniProt Q9NXW9),0.061,0.264 (active),-0.032,-0.088,-0.012
ALDH18A1 (UniProt P54886),0.023,-0.401 (active),0.023,-0.015,0.022
AP1G2 (UniProt O75843),0.071,-0.31 (active),-0.03,0.008,0.018
AARS2 (UniProt Q5JTZ9),-0.004,-0.243 (active),0.085,0.028,0.035
AIMP1 isoform 2 (UniProt Q12904),-0.01,-0.235 (active),0.02,0.007,0.02
ARMC6 (UniProt Q6NXE6),-0.011,-0.422 (active),0.02,-0.006,0.011
ABL2 (UniProt P42684),-0.093,-0.274,0.073,-0.055,-0.05
AKR1B1 (UniProt P15121),-0.018,0.24 (active),-0.004,-0.026,-0.065
ARL1 (UniProt P40616),0.017,-0.293 (active),-0.048,0.027,0.034
ACBD6 (UniProt Q9BR61),-0.009,-0.298 (active),0.003,0.028,-0.028
AKR1C3 (UniProt P42330),-0.009,0.546 (active),0.044,0.009,0.059
AMD1 (UniProt P17707),0.071,-0.076,0.062,0.499,0.211
AGGF1 (UniProt Q8N302),0.135,0.059,-0.06,0,-0.015
AGPAT1 (UniProt Q99943),-0.027,-0.27 (active),0.106,-0.029,0.003
AP3D1 isoform 5 (UniProt O14617),-0.001,-0.015,-0.003,0.012,0.006
ABHD12 isoform 2 (UniProt Q8N2K0),-0.003,0.392 (active),-0.026,-0.023,-0.023
AKT2 (UniProt P31751),-0.021,-0.175,0.011,-0.019,0.008

Target,log2 fold change [1],log2 fold change (vorinostat),log2 fold change (silmitasertib),log2 fold change [2],log2 fold change (entospletinib)
ARHGAP21 (UniProt Q5T5U3),0.021,-0.364 (active),0.014,-0.041,-0.104
ARL15 (UniProt Q9NXU5),0.007,-0.109,0.016,-0.029,0.014
ABCC5 (UniProt O15440),0.025,0.042,-0.023,-0.028,-0.036
AFF1 isoform 2 (UniProt P51825),0.019,-0.074,-0.046,-0.046,-0.064
ADRM1 (UniProt Q16186),0.051,-0.231 (active),-0.027,-0.04,-0.002
ACIN1 (UniProt E7EQT4),0.076,0.079,-0.013,-0.013,0.021
ACACB (UniProt O00763),-0.026,-0.438 (active),0.03,-0.009,0.088
ACADM isoform 2 (UniProt P11310),-0.015,0.344 (active),-0.015,0.023,0.016
ASB6 (UniProt Q9NWX5),0.116,-0.005,-0.057,-0.019,0.074
ANXA5 (UniProt P08758),-0.008,0.056,0.021,-0.017,0.006
AMDHD2 isoform 3 (UniProt Q9Y303),0.038,0.088,-0.004,-0.002,0.056
AIFM2 (UniProt Q9BRQ8),-0.014,-0.261,-0.015,0.188,0.003
ARAP1 (UniProt Q96P48),-0.04,-0.379 (active),0.017,-0.014,-0.012
ABCD3 (UniProt P28288),-0.019,-0.164,0.113,-0.08,0.034
ASCC2 (UniProt Q9H1I8),-0.008,-0.048,0.077,0.026,-0.017
ACSL1 (UniProt P33121),-0.092,-0.221 (active),0.138,-0.031,-0.027
ARAF (UniProt P10398),-0.072,-0.487 (active),-0.023,0.019,-0.011
AP4B1 (UniProt Q9Y6B7),0.08,-0.286 (active),0.037,-0.051,0.022
ABHD17A isoform 2 (UniProt Q96GS6),0.001,0.363 (active),-0.059,-0.025,0.043
ASPH (UniProt Q12797),0,0.131,-0.008,0.029,-0.016
ABHD11 (UniProt Q8NFV4),-0.001,0.195,0.324 (active),0.003,0.05
ARHGAP6 (UniProt O43182),0.058,-0.346 (active),0.089,0.025,0.004
ADD1 isoform 3 (UniProt P35611),-0.024,0.048,-0.012,-0.022,-0.014
ABCF3 (UniProt Q9NUQ8),0.026,-0.439 (active),0.033,-0.004,-0.013
ADAR isoform 4 (UniProt P55265),-0.029,-0.35 (active),0.019,-0.031,0.022
ADAM17 (UniProt P78536),0.014,0.089,-0.006,0.042,0.014
